# NadD block: NadD (S. aureus) enzyme inhibition | purified NadD enzyme, colorimetric absorbance read-out | inhibition, % at 20 µM | 360,000 compounds, 0.78% hits; in the data active = inhibition above about 26%
# GRIN3A LBD mod: modulators (binders) of human NR3A ligand-binding domain; 340,000 compounds, 2.5% hits; Tm shift relative to glycine control, % at 25 µM; AID 1259313; NR3A LBD differential scanning fluorimetry, Tm shift; 0% = protein alone, 100% = glycine-bound protein;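 active = melting temperature shift of at least 10% of the positive control shift, at one fixed dose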
# rCAG RNA binder: r(CAG) repeat RNA binding; TO-PRO-1 dye displacement fluorescence; inhibition, % at 3 µM; 370,000 compounds, 1.3% hits; AID 651821;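 active = inhibition above the plate cutoff, the mean of all test compounds on that plate plus 3 SD, cut at about 35% in these data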;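 also: 0% = DMSO alone and 100% = 100 µM mitoxantrone as full dye displacement; higher means more dye released from RNA so lower well fluorescence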
# FAS TE block: blocks the thioesterase domain of human fatty acid synthase. recombinant FAS-TE, OMFH fluorogenic substrate, fluorescence endpoint. inhibition, % at 15 µM. AID 602261. 360,000 compounds, 0.67% hits. P49327;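 active = compounds whose normalised, plate-corrected inhibition of enzyme fluorescence in the single-dose primary screen is 50% or more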;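 also: 0% = DMSO with enzyme and 100% = substrate without enzyme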
# NadD conf: NadD (S. aureus) inhibition, single concentration confirmation; purified S. aureus NadD, colorimetric enzyme assay; shares compounds with NadD block; AID 624309; 2,000 compounds, 13% hits; inhibition, % at 20 µM; in the data active = inhibition mostly above about 42%, no sharp cut-off; inactive = mostly below about 42%
# * = called active by the depositor; / = no result shown. The list is not random: actives were taken first. Their share in the collection is about 4.3%.
SMILES,NadD block,GRIN3A LBD mod,rCAG RNA binder,FAS TE block,NadD conf
Cc1nnc(NC(=O)c2sc3nc(-c4cccs4)cc(C(F)(F)F)c3c2N)s1,30*,-2,42*,-64,-3
O=C(NC(=S)Nc1ccccc1N1CCCC1)c1ccc(-c2cccc([N+](=O)[O-])c2)o1,32*,-4,15,22,3
O=C(N/N=C/c1cn(-c2ccccc2)nc1-c1cc2ccccc2o1)c1ccccc1Br,28,5,5,9,/
Cc1ccc(Nc2nnc(C3C(=O)N(C)C4(C)CC3c3cc(Br)ccc3O4)s2)cc1 (configuration not stated),28*,-1,3,4,4
Cc1ccc(-n2nnnc2-c2ccccc2)cc1,-3,-1,-2,-1,/
COc1cccc(NC(=O)Nc2nc3ncccn3c2-c2ccc(C(F)(F)F)cc2)c1,/,/,1,/,/
Cc1ccc(CNC[C@@]23CO[C@H](c4ccc(Cl)cc4)N2[C@@H](c2ccc(Cl)cc2)SC3)o1,/,/,4,/,/
CCN(CC)C(=O)c1sc2nc(-c3cccs3)cc(-c3ccc(Cl)cc3)c2c1N,44*,-2,15,-1,-5
O=C(Nc1nc(-c2ccccn2)cs1)c1ccc(-c2ccccc2F)o1,40*,12*,15,18,18
Brc1ccc(CSc2nnc(-c3ccccn3)n2Cc2ccco2)cc1,-5,1,-7,26,/
CCCC[C@@H]1C(=O)N2N=Cc3cc(C)c(C)cc3[C@H]2N2N=Cc3cc(C)c(C)cc3[C@@H]12,/,/,9,/,/
O=C(CCc1ccccc1)N[C@H]1[C@H](OC(=O)c2ccc3ccccc3n2)CCC[C@@]12C(=O)N(Cc1ccccc1)c1ccccc12,/,/,8,/,/
Cc1c(C(=O)N/N=C/c2ccc(-c3ccccc3[N+](=O)[O-])o2)sc(N)c1C#N,36*,-2,33,-20,20
CCOCCCNCc1cc(Br)ccc1OCc1ccccc1,0,0,3,-14,/
COc1ccc(C(=O)/C=C/Nc2ccc(S(=O)(=O)Nc3cc(OC)nc(OC)n3)cc2)c(OC)c1,32*,-3,32,-2,43
CC1(C)CC[C@]2(C(=O)O)CC[C@]3(C)C(=CC[C@@H]4[C@@]5(C)CC[C@H](O)C(C)(C)[C@@H]5CC[C@]43C)[C@@H]2C1,30*,-1,3,-6,10
O=c1/c(=C\c2ccc(O)cc2)sc2n1C(c1ccccc1)C(c1ccccc1)=NN=2 (configuration not stated),39*,15*,18,4,57*
COc1cc(C2C(C#N)=C(N)N(Nc3ccccc3)C3=C2C(=O)CC(C)(C)C3)ccc1OCc1cccc(F)c1 (configuration not stated),31*,-1,11,28,13
O=S1(=O)c2ccc(N3CC[C@H](O)C3)cc2O[C@@H]2CCN1C2,/,/,2,/,/
Cc1ccc(-n2nc3c(c2NC(=O)c2ccc(Br)o2)CSC3)c(C)c1,85*,3,25,16,62*
CC1(NC(=O)c2ccc(C#Cc3cccc(F)c3)cn2)COC1,/,/,0,/,/
COc1cc(/C=N/Nc2ccc([N+](=O)[O-])cn2)cc(OC)c1O,-3,1,7,4,/
CCCn1c(=O)c(C(=O)NNS(=O)(=O)c2ccc(Cl)cc2)c(O)c2ccccc21,30*,5,30,21,24
CC(=O)c1sc2nc(-c3ccco3)ccc2c1N,4,-7,35,-1,/
COc1ccc(N/C(=N/c2nc(C)cc(C)n2)NC(=O)Nc2ccc(Cl)c(Cl)c2)c(OC)c1,33*,-1,6,23,1
SMILES,NadD block,GRIN3A LBD mod,rCAG RNA binder,FAS TE block,NadD conf
COc1ccc(NC(=O)c2c(Nc3ccccc3)sc(C(=O)c3ccc(F)cc3)c2N)cc1,33*,0,31,6,-1
O=[N+]([O-])c1nc2ccccc2[nH]1,-1,-2,0,-2,/
CCC(=O)N1C(=O)CCN(C(C)=O)c2ccccc21,36*,-1,0,-4,9
CCOc1ccc(CCN2C(=S)N([C@@H](Cc3ccc(O)cc3)CN3CCC[C@@H]3CN3C(=S)NC[C@@H]3Cc3ccccc3)C[C@@H]2Cc2ccc(O)cc2)cc1,45*,/,18,-88,41
COC(=O)c1cc(-c2ccc(OC)c(OC)c2)c(=O)n2c1CCC2,/,/,6,/,/
COC(=O)[C@]12C[C@H](CC(=O)NCC3CCCCC3)C(=O)N(Cc3ccccc3)C1=C[C@H](C(C)C)O[C@@H]2C1CC1,/,/,2,/,/
CN1CCN(C(c2ccc(C(F)(F)F)cc2)c2cc(Cl)c3cccnc3c2O)CC1 (configuration not stated),/,/,3,/,/
Cc1nc(NC(=O)c2ccco2)sc1-c1csc(Nc2ccc(Cl)cc2)n1,36*,8,31,19,36
O=C(NCCCN1CCN(CCCNC(=O)c2cc([N+](=O)[O-])ccc2Cl)CC1)c1cc([N+](=O)[O-])ccc1Cl,-2,-1,-3,-13,/
CC(C)NC(=O)NC1CCN(CC(=O)Nc2ccc3c(c2)OCCO3)CC1,/,/,3,/,/
CC(COc1cccc(Br)c1)CN1CCC(C(O)(c2ccccc2)c2ccccc2)CC1 (configuration not stated),/,/,3,/,/
CCN(CC)C(=O)c1sc2nc(-c3cccs3)cc(-c3cccs3)c2c1N,73*,1,15,10,8
CC(C)C[C@H]1COc2cccc(F)c2S(=O)(=O)N1Cc1cn(Cc2ccco2)nn1,/,/,2,/,/
CC(C)C[C@H]1CN([C@@H](Cc2ccc(O)cc2)CN2CCC[C@@H]2CN2C(=S)NC[C@@H]2Cc2ccccc2)C(=S)N1CCc1ccccc1,32*,/,17,-127,9
Cc1ccc(S(=O)(=O)Nc2ccc(Nc3nccn4c(-c5ccccc5Oc5ccccc5)cnc34)cc2)cc1,36*,/,21,18,64*
Cc1ccc(OCC(=O)N/N=C\c2ccc(O)cc2)c([N+](=O)[O-])c1,-4,-1,1,-4,/
O=C(N/N=C\c1ccc(-c2ccccc2[N+](=O)[O-])o1)C1COc2cc3ccccc3cc2O1 (configuration not stated),42*,-7,20,4,46
Cc1ccc(NC(=O)COc2ccc(/C=C3/SC(=Nc4ccccc4)N(Cc4cccnc4)C3=O)cc2)cc1,40*,0,6,-5,3
COc1cccc(/C=C2\CC3(OC(=O)C4CCCCC4)CCCN2C3)c1 (configuration not stated),/,/,2,/,/
COc1ccc2nc(NC(=O)C3CCN(S(=O)(=O)c4cccc5nsnc45)CC3)sc2c1,41*,0,19,47,19
NC(=O)CC[C@H](NC(=O)OCc1ccccc1)C(=O)OCc1ccc(Cl)cc1,-8,-2,-4,-4,/
CCc1ccc(C(CC(=O)c2ccc(Cl)cc2)C(=O)O)cc1 (configuration not stated),-4,0,22,2,/
